From PubChem BioAssay (Tox21)
Where “and” joins values, the source holds several entries; their conditions need not be identical. Equal entries are not always repeated. The source holds several records for some structures; these can differ, active in one and inactive in another. Calls of active or inactive are those of the source. Where a call stands in place of a potency, no number is given. Unless noted, calls come from the whole dose curve; as a rule, active = well fitted curve in the direction sought with a large enough effect in the repeat runs; inconclusive = weak or mixed curves; inactive = no such curve, though single readings can be large; an effect the other way counts as inactive or inconclusive.

Legend:
[1] = qHTS assay to identify small molecule antagonists of the thyroid receptor (TR) signaling pathway - cell viability counter screen (AID 743064); note: nearly all actives have a fitted effect of over 50% in size; note: potency is the fitted concentration of half-maximal effect
Outline: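 Viability of T3-stimulated (1 nM final) GH3.TRE-Luc cells is measured by CellTiter-Fluor fluorescence after 23.5 h compound exposure at 37 °C plus 30 min reagent incubation.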

[2] = qHTS assay to identify small molecule antagonists of the thyroid receptor (TR) signaling pathway (AID 743065); note: nearly all actives have a fitted effect of over 55% in size; note: potency is the fitted concentration of half-maximal effect
Outline: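 Antagonism measured as loss of luciferase signal in GH3 cells stably carrying a TRE-luciferase reporter, co-treated with compound and T3 (1 nM final) for 23.5 h at 37 C. Viability was read in the same well by CellTiter-Fluor.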

[3] = tested on: thyroid hormone receptor (rat, GH3 cells); test: qHTS assay to identify small molecule agonists of the thyroid receptor (TR) signaling pathway (AID 743066; calls by dose curve)
[4] = qHTS assay to identify small molecule antagonists of the estrogen receptor alpha (ER-alpha) signaling pathway - cell viability counter screen (AID 743074; calls by dose curve;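 note: HEK293 cells carrying ER-alpha-UAS-bla reporter stimulated with 17beta-estradiol; nearly all actives have a fitted effect of over 45% in size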; note: potency is the fitted concentration of half-maximal effect)
[5] = biological target: Estrogen receptor (Homo sapiens) (UniProt P03372); test: qHTS assay to identify small molecule agonists of the estrogen receptor alpha (ER-alpha) signaling pathway (AID 743075; calls by dose curve; note: potency is the fitted concentration of half-maximal effect)
Estrogen receptor (Homo sapiens), sequence (P03372 whole entry, looked up): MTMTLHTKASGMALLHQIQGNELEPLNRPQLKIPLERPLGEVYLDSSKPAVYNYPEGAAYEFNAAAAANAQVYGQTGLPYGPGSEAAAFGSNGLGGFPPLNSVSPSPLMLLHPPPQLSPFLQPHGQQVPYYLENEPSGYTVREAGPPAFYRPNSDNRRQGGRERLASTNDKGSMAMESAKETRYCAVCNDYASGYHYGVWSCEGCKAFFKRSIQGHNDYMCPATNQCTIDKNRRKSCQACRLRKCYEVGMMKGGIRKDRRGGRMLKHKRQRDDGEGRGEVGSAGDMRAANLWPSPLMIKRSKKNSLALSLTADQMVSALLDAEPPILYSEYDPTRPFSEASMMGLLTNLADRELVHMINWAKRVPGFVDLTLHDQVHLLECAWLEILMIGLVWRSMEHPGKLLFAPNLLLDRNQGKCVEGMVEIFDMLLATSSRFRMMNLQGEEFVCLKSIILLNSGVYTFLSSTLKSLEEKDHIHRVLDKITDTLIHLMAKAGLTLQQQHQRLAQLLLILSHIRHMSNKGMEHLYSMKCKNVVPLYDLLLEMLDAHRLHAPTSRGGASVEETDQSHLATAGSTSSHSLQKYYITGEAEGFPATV

[6] = biological target: Estrogen receptor (Homo sapiens) (UniProt P03372); test: qHTS assay to identify small molecule agonists of the estrogen receptor alpha (ER-alpha) signaling pathway using the BG1 cell line (AID 743079); conditions: BG1Luc4E2 cells, ERE-luciferase agonist, 22 h; activation: at 70.3 µM (top of the series) unless noted; note: nearly all actives have a fitted effect of over 20% in size; note: potency is the fitted concentration of half-maximal effect
[7] = qHTS assay to identify small molecule antagonists of the estrogen receptor alpha (ER-alpha) signaling pathway using the BG1 cell line (AID 743080; calls by dose curve;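 note: BG1 cells stimulated with 17beta-estradiol alongside compound; nearly all actives have a fitted effect of over 25% in size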; note: potency is the fitted concentration of half-maximal effect)
Outline: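 Seeding, 24 h rest, compound transfer from DMSO, 17beta-estradiol addition, 21.5 h incubation, CellTiter-Fluor (30 min, 37 C), then ONE-Glo (30 min, room temperature): this sequence was run on BG1-Luc-4E2 reporter cells.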

[8] = qHTS assay to identify small molecule antagonists of the estrogen receptor alpha (ER-alpha) signaling pathway using the BG1 cell line - cell viability counter screen (AID 743081);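 note: compound given together with 17beta-estradiol as the ER stimulus; nearly all actives have a fitted effect of over 45% in size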; note: potency is the fitted concentration of half-maximal effect
Aromatase (Homo sapiens) = Aromatase (Homo sapiens) (UniProt P11511); test: qHTS assay to identify aromatase inhibitors (AID 743083); note: nearly all actives have a fitted effect of over 55% in size; note: potency is the fitted concentration of half-maximal effect
Aromatase (Homo sapiens), sequence (P11511 whole entry, looked up): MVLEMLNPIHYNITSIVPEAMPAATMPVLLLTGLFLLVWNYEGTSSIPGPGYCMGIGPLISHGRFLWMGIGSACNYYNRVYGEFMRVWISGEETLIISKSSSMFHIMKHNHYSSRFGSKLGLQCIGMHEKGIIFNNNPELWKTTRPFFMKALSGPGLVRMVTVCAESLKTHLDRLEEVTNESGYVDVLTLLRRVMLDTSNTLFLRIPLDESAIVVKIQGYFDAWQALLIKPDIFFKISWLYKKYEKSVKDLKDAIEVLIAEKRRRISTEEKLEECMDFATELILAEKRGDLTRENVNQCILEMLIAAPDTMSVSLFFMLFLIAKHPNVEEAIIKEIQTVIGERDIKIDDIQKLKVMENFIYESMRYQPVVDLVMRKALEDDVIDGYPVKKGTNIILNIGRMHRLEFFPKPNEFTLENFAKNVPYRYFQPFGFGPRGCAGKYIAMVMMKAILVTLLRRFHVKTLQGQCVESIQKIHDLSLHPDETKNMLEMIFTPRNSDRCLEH

[9] = biological target: Estrogen receptor (Homo sapiens) (UniProt P03372); test: qHTS assay to identify small molecule antagonists of the estrogen receptor alpha (ER-alpha) signaling pathway (AID 743069; active = well fitted curve in the direction sought with a large enough effect in the signal ratio in the repeat runs, not every such curve was filed as active; inconclusive = weak or mixed curves, or effect the other way; inactive = no such curve, though single readings can be large or run the other way; the % refers to the signal ratio; note: potency is the fitted concentration of half-maximal effect)
Outline: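 Compound effects are measured against 17beta-estradiol stimulation in HEK293 cells with a UAS-controlled beta-lactamase reporter for ER-alpha. Exposure lasts 18 hr at 37C; LiveBLAzer B/G FRET substrate follows for 2 hr at room temperature.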

| SMILES | Potency [1] | Potency [2] | Potency [3] | Potency [4] | Potency [5] | Potency [6] | Potency [7] | Potency [8] | Potency (Aromatase (Homo sapiens)) | Potency [9] |
| --- | --- | --- | --- | --- | --- | --- | --- | --- | --- | --- |
| C[C@]12CC[C@H]3[C@@H](CCC4=CC(=O)CC[C@@H]43)[C@@H]1CC[C@@H]2O | inactive | 21.1 µM (active) and 13.3 µM (active) and 30.4 µM (active) | inactive | inactive | 1.34 µM [inconclusive] (active) and 268 nM [inconclusive] (active) and 243 nM [inconclusive] (active) | 106 nM (active) and 59.6 nM (active) and 108 nM (active) | inactive | inactive | inactive | – |
| Brc1ccc(Br)cc1 | inactive | inactive | inactive | inactive | – | – | – | inactive | inactive | – |
| CC1(C)C(C(=O)OC(C#N)c2cccc(Oc3ccccc3)c2)C1(C)C (configuration not stated) | inactive | – | inactive | inactive | inactive | – | inactive | inactive | 48.9 µM (active) | inactive |
| CN(C)c1ccccc1 | inactive | inactive | inactive | – | – | – | – | inactive | – | – |
| Cl | inactive | inactive | inactive | inactive | – | – | – | inactive | inactive | – |
| COP(=S)(OC)SCn1nnc2ccccc2c1=O | inactive | – | inactive | inactive | inactive | inactive | inactive | inactive | 54.5 µM (active) | inactive |
| CCOP(=O)(O)OCC (tested in a mixture with another compound) | inactive and 7.63 µM (active) | – | inactive | inactive and 27.3 µM (active) | – | – | – | inactive and 54 µM (active) | – | – |
| N#Cc1c(Cl)c(Cl)c(Cl)c(C#N)c1Cl | 847 nM (active) and 193 nM (active) | 476 nM (active) and 172 nM (active) | – | 42.8 µM (active) and 54.9 µM (active) | 87.1 µM [inconclusive] (active) | – | – | 53.4 µM (active) and 61.1 µM (active) | 1.51 µM (active) and 969 nM (active) | 3.4 µM [inconclusive] (active) |
| CCNc1nc(Cl)nc(NC(C)(C)C#N)n1 | inactive | inactive | inactive | inactive | – | – | – | inactive | inactive | – |
| C[N+](C)(C)CC(=O)O | inactive | – | inactive | inactive | inactive | inactive | inactive | inactive | inactive | inactive |
| CCCCC(C#N)(Cn1cncn1)c1ccc(Cl)cc1 (configuration not stated) | inactive | – | inactive | inactive | inactive | inactive | 30.5 µM (active) and 61.1 µM (active) | inactive | 4.84 µM (active) and 3.86 µM (active) | inactive |
| c1ccc(C2CO2)cc1 (configuration not stated) | inactive | – | – | inactive | – | – | – | inactive | inactive | – |
| CC(C)=CC1C(C(=O)OCN2C(=O)C3=C(CCCC3)C2=O)C1(C)C (configuration not stated) | – | – | inactive | inactive | – | – | – | inactive | inactive | – |
| COC(=O)Nc1nc2ccccc2[nH]1 | 12.2 µM (active) | 5.45 µM (active) and 7.7 µM (active) | inactive | inactive | – | – | – | inactive | inactive | – |
| CCCCCCCCCC(CC)c1ccc(S(=O)(=O)O)cc1 (configuration not stated) | – | – | inactive | inactive and 43.6 µM (active) | – | – | – | inactive | – | – |
| C[N+](C)(C)CC(=O)[O-] | inactive | – | inactive | inactive | inactive | inactive | inactive | inactive | inactive | inactive |
| Cc1ccc(N=CN(C)C=Nc2ccc(C)cc2C)c(C)c1 | inactive and 48.5 µM (active) | – | inactive | inactive | inactive | inactive | inactive | inactive | inactive | inactive |
| CC(C)(c1ccc(OCC2CO2)cc1)c1ccc(OCC2CO2)cc1 (configuration not stated) | – | 55.2 µM (active) and 54.5 µM (active) | inactive | inactive | inactive | inactive | inactive | inactive | inactive | inactive |
| CCN(CC)C(=O)C(C)Oc1cccc2ccccc12 (configuration not stated) | inactive | – | inactive | inactive | inactive | inactive | – | inactive | 34.4 µM (active) | inactive |
| CC(C)(O)C#N | inactive | – | – | inactive | – | – | – | inactive | inactive | – |

| SMILES | Potency [1] | Potency [2] | Potency [3] | Potency [4] | Potency [5] | Potency [6] | Potency [7] | Potency [8] | Potency (Aromatase (Homo sapiens)) | Potency [9] |
| --- | --- | --- | --- | --- | --- | --- | --- | --- | --- | --- |
| O=C1CCCO1 | inactive | inactive | inactive | inactive | – | – | – | inactive | inactive | – |
| CC(C)CON=O | inactive | – | – | inactive | inactive | inactive | inactive | inactive | inactive | inactive |
| O=C(O)c1nn(Cc2ccc(Cl)cc2Cl)c2ccccc12 | inactive | – | inactive | inactive | 95.2 nM [inconclusive] (active) and inactive | 6.68 µM (active) and inactive | inactive | inactive | inactive | inactive |
| CCCCSP(=O)(SCCCC)SCCCC | – | inactive | inactive | inactive | – | – | – | inactive | inactive | – |
| C[N+](C)(C)C | inactive | – | inactive | inactive | inactive | inactive and 49.1 µM (active) | inactive | inactive | inactive | inactive |
| CC(C)(c1ccccc1)c1ccc(O)cc1 | 48.2 µM (active) and 61.1 µM (active) | – | inactive | inactive | 4.33 µM [inconclusive] (active) and 3.89 µM [inconclusive] (active) | 1.08 µM (active) and 686 nM (active) | – | inactive | 30.4 µM (active) and 30.6 µM (active) | 24.3 µM [inhibitor] (active) |
| CCC[CH2][Sn]([Cl])([CH2]CCC)[CH2]CCC | 307 nM (active) and 386 nM (active) | 194 nM (active) and 273 nM (active) | – | 693 nM (active) and 1.55 µM (active) | – | – | 274 nM (active) and 486 nM (active) | 2.74 µM (active) and 1.72 µM (active) | 2.74 µM (active) and 2.17 µM (active) | – |
| CNC(=S)S | inactive | – | – | inactive | inactive | inactive | inactive | inactive | inactive | inactive |
| COP(=S)(OC)Oc1ccc(S(=O)(=O)N(C)C)cc1 | inactive | – | inactive | inactive | inactive | inactive | inactive | inactive | inactive and 61.1 µM (active) | inactive |
| [CH3][Sn]([Cl])([Cl])[Cl] | inactive | – | – | inactive | – | – | – | inactive | inactive | – |
| O=C1Nc2ccc(Cl)cc2C(c2ccccc2)=NC1O (configuration not stated) | inactive | 54.9 µM (active) | inactive | inactive | – | – | – | inactive | inactive | – |
| CCCCCCCC[N+](C)(CCCCCCCC)CCCCCCCC | inactive and 2.44 µM (active) and 6.11 µM (active) | 1.37 µM (active) and 2.73 µM (active) | inactive | 7.75 µM (active) and 27.6 µM (active) and 8.71 µM (active) | – | – | – | inactive and 13.7 µM (active) and 27.3 µM (active) | 15.3 µM (active) and 3.44 µM (active) and 15.4 µM (active) | – |
| CCC[CH2][Sn]([Cl])([Cl])[CH2]CCC | 0.0344 µM (active) | 49.2 nM (active) and 10.9 nM (active) | – | 6.24 µM (active) and 2.75 µM (active) | 44.2 µM [inconclusive] (active) and 43.6 µM [inconclusive] (active) | – | – | 2.46 µM (active) and 770 nM (active) | 694 nM (active) and 172 nM (active) | 786 nM [inconclusive] (active) and 692 nM [inconclusive] (active) |
| CC(C)(C#N)N=NC(C)(C)C#N | inactive | – | – | inactive | inactive | inactive | inactive | inactive | inactive | inactive |
| Cc1cc(Cl)ccc1N=CN(C)C | inactive | – | – | inactive | – | – | – | inactive | inactive | – |
| N#CCCCCC#N | – | inactive | inactive | inactive | – | – | – | inactive | inactive | – |
| Nc1ccc([N+](=O)[O-])cc1N | 24.3 µM (active) and 43.3 µM (active) | 48.5 µM (active) and 48.6 µM (active) | inactive | – | – | – | – | – | inactive | – |
| S=c1[nH]c2ccccc2[nH]1 | inactive | inactive | inactive | inactive | – | – | – | inactive | inactive | – |
| O=[N+]([O-])c1ccc(Nc2ccccc2)cc1 | 48.6 µM (active) | 48.9 µM (active) and 30.6 µM (active) | inactive | – | inactive | – | – | 48.9 µM (active) and 27.3 µM (active) | 30.6 µM (active) | – |
